Sampled rows, rich in hits. Any-hit rate of the full collection: about 19%.
TDP1 cell CPT = DT40-hTDP1 cell growth loss with CPT | chicken DT40 Tdp1-/-;hTDP1 cells + 20 nM CPT, ATP luminescence, 48 h | Potency, µM (highest dose often 46.2 µM), without a hit: at the top dose activity change, negative = growth inhibition, hits mostly inhibitors | actives 12% (n = 420,000) | AID 686979; note: nearly all actives have a fitted effect of over 55% in size
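Chicken DT40 Tdp1-/- cells complemented with human TDP1, 400 cells/well, exposed to compounds plus 20 nM camptothecin for at least 48 h at 37 C; viability read as ATP content by CellTiter-Glo luminescence.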
HT1080NT lethal = kills 2HG-producing HT-1080-NT fibrosarcoma cells. actives 1.6% (n = 360,000). HT-1080-NT fibrosarcoma viability, CellTiter-Glo ATP luminescence, 48 h. Potency, µM (series often up to 46.1 µM), for inactives: at the top dose activity, negative = less viability, usual class: cytotoxic;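 note: NT is the 2HG producing partner of a matched IDH1 knockdown line; 0% = DMSO-treated cells and -100% = media-only wells without cells; nearly all actives have a fitted effect of over 55% in size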
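HT-1080-NT fibrosarcoma cells (2HG-overproducing), 750 cells/well in RPMI with 5% FBS, dosed after 2 h and incubated 48 h at 37C. CellTiter-Glo luminescence normalized to DMSO and no-cell wells; concentration-response curves fitted and classed.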
HT1080 IDH1KD tx = toxicity to HT-1080 IDH1 knockdown cells (counter line) | actives 2% (n = 360,000) | AID 686971 | HT-1080 IDH1 knockdown viability, ATP luminescence, 48 h | Potency, µM (series often up to 46.1 µM), without a hit: top-dose activity, negative = toxicity, actives largely listed as cytotoxic;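 note: 0% = DMSO wells and -100% = cell-free medium wells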
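CellTiter-Glo luminescence after 48 h compound exposure at 37 degrees C of IDH1-knockdown HT-1080 cells in 5% FBS RPMI. %Activity scaled between DMSO wells and cell-free media wells, with curves fitted and assigned curve classes.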
KB-V1 MDR tox = KB-V1 MDR subline cytotoxicity; KB-V1 MDR cells viability, CellTiter-Glo, 72 h; actives 3.4% (n = 400,000); Potency, µM (series often up to 46.1 µM), actives largely listed as cytotoxic; note: nearly all actives have a fitted effect of over 60% in size
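Cells of the MDR subline KB-V1 are plated, dosed with compound at multiple concentrations, and incubated 72 h at 37 degrees C; CellTiter-Glo is then added and luminescence read after 10 min.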
DT40 TDP1 no CPT = qHTS for Inhibitors of human tyrosyl-DNA phosphodiesterase 1 (TDP1): qHTS in cells in absence of CPT | Potency, µM (doses to about 46.2 µM), for inactives: at the top dose activity change, negative = growth inhibition, usual class: inhibitors | actives 15% (n = 420,000) | DT40 Tdp1-/- hTDP1 cells, no CPT, ATP luminescence, 48 h; note: nearly all actives have a fitted effect of over 55% in size
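Luminescent ATP content (CellTiter-Glo) served as the growth readout. Knockout chicken DT40 cells expressing human TDP1 were exposed to compounds without camptothecin for a minimum 48 hr at 37 °C.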
KB-3-1 cytotox = KB-3-1 parental cell cytotoxicity; Potency, µM (highest dose often 46.1 µM), actives largely listed as cytotoxic; KB-3-1 viability, CellTiter-Glo ATP luminescence, 72 h; AID 1347075; actives 1.4% (n = 400,000); note: nearly all actives have a fitted effect of over 60% in size
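Parental KB-3-1 viability, qHTS format: 72 h compound exposure, 37 °C; CellTiter-Glo; media-only wells and DMSO plates as controls; concentration-effect fits on corrected data.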
Starred values were filed as active, the others as inactive. Calls come from the whole dose curve; as a rule, active = well fitted curve in the direction sought with a large enough effect; inconclusive = small, poorly fitted or top-dose-only effect, or another doubt; inactive = no such curve, though single readings can be large; an effect the other way counts as inactive or inconclusive. Unless noted, % is set by controls: 0 for no effect and ±100 for the full control effect; potency is the fitted concentration of half-maximal effect.

For O=C1C2C3C=CC(CC3)C2C(=O)N1c1ccc(Cl)cc1Cl (stereo unspecified) the results were TDP1 cell CPT -2.3%, HT1080NT lethal 0.1%, HT1080 IDH1KD tx -2.3%, KB-V1 MDR tox inactive, DT40 TDP1 no CPT 12.2% and KB-3-1 cytotox inactive.
`CC(=O)Nc1ccc(NC(=O)C2CCN(c3ccc(C(F)(F)F)cn3)CC2)cc1` gave TDP1 cell CPT -6.6%, HT1080NT lethal inconclusive, HT1080 IDH1KD tx -12.9%, KB-V1 MDR tox inactive, DT40 TDP1 no CPT inconclusive and KB-3-1 cytotox inactive.
`O=C(NNc1ccccc1)C(CCO)C(=O)NNc1ccccc1` gave TDP1 cell CPT -4.7%, HT1080NT lethal 7.31µM*, HT1080 IDH1KD tx 6.51µM*, KB-V1 MDR tox inactive, DT40 TDP1 no CPT 1.5% and KB-3-1 cytotox inactive.
Screening N#Cc1ccccc1S(=O)(=O)N1CCN(CC(=O)Nc2ccccc2C(=O)NC2CC2)CC1 returned TDP1 cell CPT -22.9%, HT1080NT lethal 3.0%, HT1080 IDH1KD tx -1.7%, KB-V1 MDR tox inactive, DT40 TDP1 no CPT -20.9% and KB-3-1 cytotox inconclusive.
`Cc1ccc(C)c(S(=O)(=O)N2CCN(C(=O)C3CCN(C(=O)c4ccc(F)cc4)CC3)CC2)c1` gave TDP1 cell CPT inconclusive, HT1080NT lethal 0.1%, HT1080 IDH1KD tx -0.7%, KB-V1 MDR tox 7.31µM*, DT40 TDP1 no CPT inconclusive and KB-3-1 cytotox inactive.
COc1cccc(NC(=O)C2CCCN(c3nnc(-n4c(C)ccc4C)s3)C2)c1 (stereo unspecified) was read as TDP1 cell CPT 18.4µM* and DT40 TDP1 no CPT 13µM*.
Screening CN(C)CCCNC(=O)C[C@H]1C[C@H](C(=O)N2CCOCC2)[C@@]2(CCC3CCCC3)c3[nH]c4cc(-c5ccco5)ccc4c3CCN2C1=O returned TDP1 cell CPT 23.1µM*, HT1080NT lethal inconclusive, HT1080 IDH1KD tx inconclusive, KB-V1 MDR tox inactive, DT40 TDP1 no CPT inconclusive and KB-3-1 cytotox inconclusive.
For CCC1CCCCN1C(=O)CSc1nnc(-c2ccc3c(c2)OCCO3)o1 (stereo unspecified) the results were TDP1 cell CPT -5.1%, HT1080NT lethal 3.8%, HT1080 IDH1KD tx 5.4%, KB-V1 MDR tox inactive, DT40 TDP1 no CPT -28.1% and KB-3-1 cytotox inactive.
`COCc1nnc(NC(=O)CCS(=O)(=O)c2ccccc2)s1` gave TDP1 cell CPT 10.3µM*, HT1080NT lethal inconclusive, HT1080 IDH1KD tx inconclusive, KB-V1 MDR tox inactive, DT40 TDP1 no CPT 16.4µM* and KB-3-1 cytotox inactive.
Screening O=S(=O)(c1ccc(F)c(F)c1)N1CCC2(CC1)OCCO2 returned TDP1 cell CPT 19.7%, HT1080NT lethal 0.4%, HT1080 IDH1KD tx 5.4%, KB-V1 MDR tox inactive, DT40 TDP1 no CPT 5.7% and KB-3-1 cytotox inactive.
For CCN(CC)S(=O)(=O)c1ccc(-c2cn3cc(Cl)ccc3n2)cc1 the results were TDP1 cell CPT inconclusive, HT1080NT lethal 0.0%, HT1080 IDH1KD tx -2.1%, KB-V1 MDR tox inconclusive, DT40 TDP1 no CPT 18.4µM* and KB-3-1 cytotox inconclusive.
Screening CCOC(=O)Cc1csc(NC(NC(=O)OCC)(C(=O)OCC)C(F)(F)F)n1 (stereo unspecified) returned TDP1 cell CPT -18.1%, HT1080NT lethal -0.1%, HT1080 IDH1KD tx 7.3%, KB-V1 MDR tox inconclusive, DT40 TDP1 no CPT -24.5% and KB-3-1 cytotox inactive.
Screening Cc1ccc(S(=O)(=O)Nc2c(C)nn(C)c2C)cc1 returned TDP1 cell CPT -16.4%, HT1080NT lethal 7.2%, HT1080 IDH1KD tx -5.4%, KB-V1 MDR tox inactive, DT40 TDP1 no CPT -27.9% and KB-3-1 cytotox inactive.
For COc1ccc(NC(=O)CCCC2CCCCC2)cc1S(=O)(=O)N1CCCCC1 the results were TDP1 cell CPT inconclusive, HT1080NT lethal -10.9%, HT1080 IDH1KD tx -20.9%, KB-V1 MDR tox 9.2µM*, DT40 TDP1 no CPT inconclusive and KB-3-1 cytotox inconclusive.
`O=C(NCCc1cn2ccccc2n1)c1cc(COc2ccc3ncccc3c2)on1` gave TDP1 cell CPT 4.11µM*, HT1080NT lethal -4.3%, HT1080 IDH1KD tx -28.4%, KB-V1 MDR tox 8.2µM*, DT40 TDP1 no CPT 5.8µM* and KB-3-1 cytotox inconclusive.

Bioassay records: PubChem BioAssay, National Center for Advancing Translational Sciences (NCATS)
